A number with no mark means an inactive call. How the calls were made is not given here.

Pantothenate synthetase (Mycobacterium tuberculosis (strain ATCC 25618 / H37Rv)), sequence (P9WIL5 whole entry, looked up): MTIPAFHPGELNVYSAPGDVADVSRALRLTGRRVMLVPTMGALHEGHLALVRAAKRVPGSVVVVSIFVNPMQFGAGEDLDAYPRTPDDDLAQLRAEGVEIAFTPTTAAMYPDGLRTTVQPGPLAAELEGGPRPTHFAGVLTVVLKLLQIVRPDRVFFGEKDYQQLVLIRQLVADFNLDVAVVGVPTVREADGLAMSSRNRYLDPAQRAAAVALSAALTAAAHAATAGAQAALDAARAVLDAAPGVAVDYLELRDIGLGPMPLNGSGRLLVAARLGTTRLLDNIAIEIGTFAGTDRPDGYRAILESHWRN

This experiment concerns the target Pantothenate synthetase (Mycobacterium tuberculosis (strain ATCC 25618 / H37Rv)) (UniProt P9WIL5). Kind of experiment: Recombinant Mtb pantothenate synthetase (PanC) inhibitors, coupled enzyme, confirmatory (AID 375).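 Further: 0% = full reaction with vehicle and 100% = no enzyme background.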 The note with it: coupled enzyme assay; at 10 µM, hits give high values.
For the compound `COc1ccc(S(=O)(=O)N(CC(=O)N2CCN(c3ccccc3OC)CC2)c2ccccc2)cc1`, the inhibition is 0%.
As to `Oc1ccccc1-c1cc(C(F)(F)C(F)F)[nH]n1`, the inhibition is 0%.
With `CCC(=O)N1CCc2cc(S(=O)(=O)CCC(=O)Nc3nc(C)cs3)ccc21`, the inhibition was 5%.
With `O=c1[nH]c2cc3c(cc2cc1C(c1nnnn1Cc1ccccc1)N1CCCc2ccccc21)OCO3` (stereo not given), the inhibition is 1%.
On to `Cc1ccccc1NC(=O)c1c(F)c(F)c(F)c(F)c1F`, for which the inhibition is 0%.
As to `CCN(CC)C(=O)CSc1nc2ccc(NC(=O)CSc3nccn3C)cc2s1`, the inhibition was 7%.
Regarding `CCCOc1ccc(N2C(=O)CC(NCCCN3CCC(C(N)=O)CC3)C2=O)cc1` (stereo not given), the inhibition was 4%.
Consider `Cc1nc2ccccc2c(=O)n1NC(=O)c1ccc(F)cc1Cl`, for which the inhibition was 5%.
With `CCNCC(O)COCC(O)CNCC` (stereo not given), the inhibition is 0%.
As to `Cc1[nH]n2c(=O)cc(Cc3ccccc3)nc2c1C#N`, the inhibition was 0%.
For the compound `CC(C)Cn1c(CN(Cc2ccccc2)Cc2ccccc2)nc2c1c(=O)n(C)c(=O)n2C`, the inhibition is 5%.
On to `CCOc1ccc(CN2CCN(c3cc(C)nc4c5c(C)cc(C)nc5nn34)CC2)cc1`, for which the inhibition was 0%.
In the case of `c1ccc2c(c1)nc(-c1ccncc1)n1nnnc21`, the inhibition is 11%.
For `Cc1ccc(N2CCN(C(=O)c3ccccc3Br)CC2)c(C)c1`, the inhibition is 6%.
Take `N#CCCN1CCN(S(=O)(=O)c2ccc(S(=O)(=O)NC3CCCC3)cc2)CC1`: the inhibition is 0%.
As for `Cc1cc(NS(=O)(=O)c2ccccc2)no1`, the inhibition was 1%.
On to `CCn1c(SCC(=O)c2ccc(Cl)cc2)nnc1-c1ccoc1C`, for which the inhibition is 0%.
With `COc1ccc(C(C(=O)NC2CCCCC2)N2CCC3(CC2)OCCO3)cc1` (stereo not given), the inhibition was 0%.
Consider `COc1ccc2c(c1)OC(O)(C(F)F)CC2=O` (stereo not given), for which the inhibition is 0%.
Take `CCn1c(=O)c(C(=O)Nc2cccnc2)c(O)c2ccccc21`: the inhibition was 0%.
In the case of `O=C(CN(Cc1ccc(F)cc1)C(=O)Cn1nnc2ccccc21)NCC1CCCO1` (stereo not given), the inhibition is 0%.
Then `O=c1c2ccccc2nc(-c2cccc(Cl)c2)n1O`, with 4%.
Then `Cc1oc(-c2ccc(Cl)cc2)cc1-c1nn2c(-c3ccoc3C)nnc2s1`, with 3%; and `Cc1ccc(C)c(C(=O)NC2CC(C)(C)NC(C)(C)C2)c1`, with 0%.
Regarding `COC(=O)C1C2C=CC3(CN(CC4CCCO4)C(=O)C13)O2` (stereo not given), the inhibition is 0%.
Turning to `COc1cccc2cc(C(=O)C3=C(O)C(=O)N(CCCN4CCOCC4)C3c3ccncc3)oc12` (stereo not given), the inhibition is 0%.
`Cn1c(SC/C=C/c2ccccc2)nnc1-c1cnccn1`: the inhibition was 1%.
Next, `Cc1cc(C)nc(NS(=O)(=O)c2ccc(NC(=O)Cn3c(=O)oc4ccccc43)cc2)n1`: 1%.
As to `O=C(NCc1nc2ccccc2[nH]1)c1ccc(Cl)c(S(=O)(=O)N2CCCC2)c1`, the inhibition is 1%.
Next, `CC1=Nn2c(nnc2-c2ccccc2)SC1`: 0%.
As to `COc1ccc(CN2C(=O)CN=C2Nc2ccc(C)cc2C)cc1`, the inhibition is 6%.
Next, `CCOC(=O)c1cnc(-n2nc(C)cc2C)nc1Nc1ccc(N(C)C)cc1`: 8%.
`Cc1c(NC(=O)c2cnn3c2NC(c2ccco2)CC3C(F)(F)F)c(=O)n(-c2ccccc2)n1C` (stereo not given): the inhibition was 9%.
As to `CCOC(=O)c1cnn(-c2ncnc3c2cnn3Cc2ccccc2)c1N`, the inhibition was 5%.
Next, `CC(C)N(C(=O)N1CCC(c2nc(-c3ccncc3)no2)CC1)C(C)C`: 0%; `Cc1csc(NC(=O)c2cc3c(s2)-c2ccccc2OC3)n1`: 0%; `COC(=O)CCC(=O)Nc1cccc(Br)c1`: 0%.
Then `N#CC1=C(N)Oc2c(ccc3cccnc23)C1c1cccnc1` (stereo not given), with 0%; and `O=S(=O)(NCCc1ccncc1)c1cc(Br)ccc1F`, with 0%; and `CCc1nn2c(=O)cc(CSc3nc4sc5c(c4c(=O)n3C)CCCC5)nc2s1`, with 0%.

By inhibition is commonly meant the share of the control response that was lost under treatment.

For the origin of these results see PubChem BioAssay.
